tim23-1 inh: growth inhibitors of tim23-1 mutant yeast, primary screen, luminescence, uHTS | S. cerevisiae tim23-1 growth, BacTiter-Glo luminescence, 24 h | inhibition, % at 20 µM | hit rate 1.3% among 330,000 | AID 463212, 2010;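 active = growth inhibition of the mutant yeast at or above 50%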;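 note: temperature-sensitive mutant grown at 25 °C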
SKKanGAS inh: S. pyogenes SKKanGAS growth inhibitors in kanamycin, primary screen, streptokinase expression inhibitor project, SKKanGAS strain, BacTiter-Glo luminescence. inhibition, % at 7.5 µM. hit rate 1.3% among 300,000. 6 h;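 active = mean replicate score, as percent of positive control median, at least 50; inconclusive = mean below 50 but one replicate at or above 50; inactive = mean and every replicate below 50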;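 note: strain carries kanamycin resistance gene driven by streptokinase promoter and grows in 40 µg/ml kanamycin; loss of luminescence reflects streptokinase promoter inhibition or plain growth inhibition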
ATG4B inhibitor: ATG4B protease inhibitors, primary screen, biochemical, fluorescence, uHTS | Cysteine protease ATG4B (Homo sapiens), Q9Y4P1 | ATG4B cleavage of LC3-PLA2, NBD-HPC fluorescence, 1 h | inhibition, % at 8.33 µM | hit rate 0.51% among 340,000 | AID 504462, 2011; in the data active = inhibition above about 40%
Target sequence (Q9Y4P1 whole entry, looked up): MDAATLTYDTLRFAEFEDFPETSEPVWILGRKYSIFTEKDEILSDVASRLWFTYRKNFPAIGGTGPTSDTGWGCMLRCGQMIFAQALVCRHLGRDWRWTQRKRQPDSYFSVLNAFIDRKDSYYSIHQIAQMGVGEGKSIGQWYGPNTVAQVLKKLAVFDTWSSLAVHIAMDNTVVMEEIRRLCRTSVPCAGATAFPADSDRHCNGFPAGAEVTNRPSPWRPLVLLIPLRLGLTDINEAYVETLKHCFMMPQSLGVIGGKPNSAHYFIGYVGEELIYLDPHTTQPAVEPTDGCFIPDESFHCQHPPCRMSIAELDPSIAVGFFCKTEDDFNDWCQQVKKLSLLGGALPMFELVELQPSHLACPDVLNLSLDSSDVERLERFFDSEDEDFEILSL
TIM10 inh: growth inhibitors of isogenic TIM10 control yeast, primary screen, counter-screen for tim10-1 yeast inhibitor project, luminescence, uHTS; inhibition, % at 10 µM; hit rate 1.4% among 330,000; AID 463195, 2010; S. cerevisiae TIM10 strain growth, BacTiter-Glo luminescence, 24 h;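 active = inhibition of 40% or more at the single tested concentration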;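 note: wild-type TIM10 isogenic control strain grown at permissive 25 °C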
tim10-1 inh: growth inhibitors of tim10-1 mutant yeast, primary screen, luminescence, uHTS | S. cerevisiae tim10-1 ts strain growth, BacTiter-Glo, 24 h | inhibition, % at 20 µM | hit rate 2.2% among 330,000 | AID 463190, 2010;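 active = inhibition of at least 40%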;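 note: mutant grown at 25 °C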
PfHsp90 yeast 2: growth inhibition of PfHsp90-expressing yeast, primary screen, antimalarial PfHsp90 inhibitor project, S. cerevisiae, BacTiter-Glo luminescence, single point, set 2 | BacTiter-Glo ATP, 48 h; yeast lacking PDR1 and PDR3 efflux regulators | inhibition, % at 9.4 µM | hit rate 0.32% among 310,000;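 active = every replicate shows inhibition above about 80%, whatever the replicate mean, limit read from the data; inconclusive = mean inhibition reaches the set limit but some replicate falls short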
tim23-1 confirm: tim23-1 mutant yeast growth inhibitors, confirmation, luminescence, single concentration. shares compounds with tim23-1 inh. S. cerevisiae tim23-1 growth, BacTiter-Glo luminescence, 24 h. inhibition, % at 20 µM. hit rate 83% among 4,400;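 active = inhibition above about 39% in either of two replicate wells at 20 µM, limit read from the data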;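 note: temperature-sensitive tim23-1 mutant grown at 25 °C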
Large screens that a line does not name were inactive (follow-up assays come after a bar, where shown). An excerpt weighted towards active compounds, which were near 4.7% of everything screened.

Cc1ccc(NC(=S)c2ccc3ccccc3n2)c(C)c1	none
CC(=O)c1c(C)[nH]c(C(=O)N2CCN(c3ccc(F)cc3)CC2)c1C	none
CCOC(=O)C1=C(O)CSC1=Nc1ccccc1	none
CCn1c(SCC(=O)Nc2nc3ccc(C)cc3s2)nc2c(c1=O)SC(C)C2 (stereo unspecified)	tim23-1 inh 52 | tim23-1 confirm 47
O=C1NC(=Nc2ccccc2Cl)S/C1=C\c1cccc([N+](=O)[O-])c1	tim23-1 inh 55, PfHsp90 yeast 2 inconclusive | tim23-1 confirm 63
CCOC(=O)C1=C(c2ccccc2)NC(=O)NC1c1cc(OC)c(OC)c(OC)c1 (stereo unspecified)	none (no result: SKKanGAS inh)
COc1c(Cl)cccc1-c1cn2ccccc2n1	tim23-1 inh 55.3 | tim23-1 confirm inactive
CSc1ccc(S(=O)(=O)NC2CCCCCC2)cc1	tim23-1 inh 53.4 | tim23-1 confirm 48.4
COc1cc(C2CC(c3cccs3)=NN2C(=O)CCl)ccc1OC(F)F (stereo unspecified)	tim23-1 inh 56.0 | tim23-1 confirm 43.8
CC(NS(=O)(=O)c1ccccc1)C1CC2CCC1C2 (stereo unspecified)	none
C#CCOc1ccc2c3c(c(=O)oc2c1)CCCC3	tim23-1 inh 57.4 | tim23-1 confirm 49.8
CCCn1c(-c2cccs2)nc2nc3ccccc3nc21	tim23-1 inh 53.7 | tim23-1 confirm 39.8
Cc1noc(C)c1S(=O)(=O)N(CC(=O)NCCc1ccccc1)c1ccc(C(C)C)cc1	none
CCOC(=O)CCCn1ccc2cc(S(=O)(=O)N3CCCC3)ccc21	none
CC1(C)N=C(N)N=C(N)N1c1cccc(CN)c1	none
COc1ccc(OC)c(-c2csc(NC(=O)Cc3ccc(F)cc3)n2)c1	tim23-1 inh 55 | tim23-1 confirm 43
Cc1nn(Cc2ccc(Cl)cc2)c(C)c1NC(=O)Cn1nc([N+](=O)[O-])c(Cl)c1C	none
CC(=O)c1c(N2CCN(Cc3ccc4c(c3)OCO4)CC2)nc(=S)n(-c2ccccc2)c1C	none
CC(=O)NC(c1ccc(F)cc1)c1cccnc1 (stereo unspecified)	none
COc1ccc(CCn2c(C)ccc2C)cc1OC	none (no result: ATG4B inhibitor, PfHsp90 yeast 2)
COc1ccc(CCn2c(C(C)C)nc3oc4ccccc4c(=O)c3c2=O)cc1	tim23-1 inh 50.7 | tim23-1 confirm 41.0
Oc1ccc(-c2nc3ccccc3s2)cc1	tim23-1 inh 69 | tim23-1 confirm 64
CCC(=O)NC(c1cccs1)c1cc(Cl)c2cccnc2c1O (stereo unspecified)	tim23-1 inh 51.3, SKKanGAS inh 66.0, PfHsp90 yeast 2 101.5 | tim23-1 confirm 70.1
Oc1ccc(-c2csc(-c3ccccc3)n2)cc1O	tim23-1 inh 57.5 | tim23-1 confirm inactive
CCc1cccc(CC)c1NC(=O)CCCSc1nc2ccccc2s1	none
CC(C)(C)c1csc(NC(=O)c2ccc(Cl)s2)n1	tim23-1 inh 70 | tim23-1 confirm 74
COc1cc2nc(CN3CCN(S(=O)(=O)c4cc(C)ccc4C)CC3)[nH]c(=O)c2cc1OC	none (no result: SKKanGAS inh)
Cc1ccc(C(=O)NCC2(c3ccccc3)CCCC2)cc1	none
O=C(N/N=C/c1cccc(OCc2ccccc2)c1)c1cccs1	tim23-1 inh 54.6 | tim23-1 confirm 42.4
CCCn1nc(NC(=O)C2CCCO2)c2cc3cccc(C)c3nc21 (stereo unspecified)	tim23-1 inh 52 | tim23-1 confirm 43
COc1ccc(-c2csc(C)n2)cc1Br	none (no result: PfHsp90 yeast 2)
O=C1NC(=Nc2ccccc2)S/C1=C\c1cccs1	tim23-1 inh 65.0 | tim23-1 confirm 72.3
O=C(c1cc2ccccc2oc1=O)N(Cc1ccco1)C1CCS(=O)(=O)C1 (stereo unspecified)	tim23-1 inh 93.9 | tim23-1 confirm inactive
CC1(C)Cc2c(c(N3CCOCC3)nc3sc4c(NCc5ccccc5)nnnc4c23)CS1	none
c1cncc(-c2nnc(-c3cccs3)o2)c1	none (no result: PfHsp90 yeast 2)
Cc1cc2cc(CN(CC3CCCO3)C(=S)Nc3ccccc3)c(=O)[nH]c2cc1C (stereo unspecified)	tim23-1 inh 55 | tim23-1 confirm 50
O=Cc1cc2ccccc2nc1SCc1ccc(Cl)c(Cl)c1	tim23-1 inh 60 | tim23-1 confirm 44
O=C(COc1c(Br)cc(Br)c2cccnc12)N1CCc2ccccc2C1	tim23-1 inh 50.5 | tim23-1 confirm 50.7
CCOC(=O)c1csc(N/N=C2\CCc3ccccc32)n1	none
Cc1occc1C(=O)NCc1ccccn1	none
CCN(CC)C(=O)[C@H]1C[C@H](CC(=O)NCCC2=CCCCC2)C(=O)N2CCc3c([nH]c4ccc(Cl)cc34)[C@]12C	tim23-1 inh 58 (no result: SKKanGAS inh) | tim23-1 confirm inactive
CCCOc1ccc(-c2nc(OCC)c3ccccc3n2)cc1	none
C(=N\N1CCN(C2c3ccccc3-c3ccccc32)CC1)/c1ccccn1	tim23-1 inh 54.3 | tim23-1 confirm inactive
CCOC(=O)CS(=O)(=O)c1nc(-c2ccc(F)cc2)cc(C(F)(F)F)n1	tim23-1 inh 69.4 | tim23-1 confirm inactive
CCOC(=O)c1sc(-c2ccc(F)cc2)cc1NC(=O)Nc1ccccc1OC	none
Cc1c(CCOC(=O)CC23CC4CC(CC(C)(C4)C2)C3)sc[n+]1CC(=O)c1ccccc1	none
Cc1occc1-c1nnc(SCC(=O)Nc2ccccc2)n1C	none
Oc1ccc(Cl)cc1CNCc1ccc(Cl)cc1	tim23-1 inh 60 (no result: SKKanGAS inh) | tim23-1 confirm 38
COC(=O)c1sccc1NC(=O)Nc1ccc(C)c(C)c1	tim23-1 inh 59.7 (no result: SKKanGAS inh) | tim23-1 confirm 49.1
COC(=O)CN1C(=O)C(O)(CC(=O)c2ccc(C)o2)c2ccccc21 (stereo unspecified)	none
Cc1nnc(NS(=O)(=O)c2ccc(N=Nc3ccc(N)nc3N)cc2)s1	none (no result: tim23-1 inh, SKKanGAS inh, TIM10 inh, tim10-1 inh)
CNC(=S)N/N=C/c1cc(Br)cc(Br)c1O	tim23-1 inh 58 | tim23-1 confirm 54

Screening results from PubChem.
